By Inhibition is commonly meant the relative decrease from the control value, in per cent.

For part of these data: Measured potencies and affinities stand elsewhere.

This is an account of results in ChEMBL document CHEMBL4296182, “CO-ADD screening of NIH NCI Diversity Set V”.

Assay [1] has as its system Staphylococcus aureus. The assay is described as follows: Antibacterial activity against Staphylococcus aureus MRSA ATCC 43300 (CO-ADD:GP_020); MIC in CAMBH media using NBS plates, by Resazurin F(560/590). The assay is classed as functional. The settings on record: Concentration 20 uM, ASSAY_TEST Inhibition of Bacterial Growth, detection method Resazurin, Fluorescence (ex560/em590), MEDIA CAMHB, plate type 384well, CORNING #3640, time 18 hr. In general terms: The colour change of resazurin is a common sign of viable cells or microbes.

For assay [2], the system named is Acinetobacter baumannii. Description: Antibacterial activity against Acinetobacter baumannii ATCC 19606 (CO-ADD:GN_034); MIC in CAMBH media using NBS plates, by Resazurin F(560/590). The assay is classed as functional. The settings on record: Concentration 20 uM, ASSAY_TEST Inhibition of Bacterial Growth, detection method Resazurin, Fluorescence (ex560/em590), MEDIA CAMHB, plate type 384well, CORNING #3640, time 18 hr.

Assay [3] concerns Escherichia coli. The assay is described as follows: Antibacterial activity against Escherichia coli ATCC 25922 (CO-ADD:GN_001); MIC in CAMBH media using NBS plates, by Resazurin F(560/590). The assay is classed as functional. The settings on record: Concentration 20 uM, ASSAY_TEST Inhibition of Bacterial Growth, detection method Resazurin, Fluorescence (ex560/em590), MEDIA CAMHB, plate type 384well, CORNING #3640, time 18 hr.

The test system of assay [4] is Klebsiella pneumoniae. The settings on record: Concentration 20 uM; ASSAY_TEST Inhibition of Bacterial Growth; detection method Absorption (OD600); MEDIA CAMHB; plate type 384well; NBS; CORNING #3640; time 18 hr.
For assay [5], the system named is Candida albicans. The settings on record: 20 µM.
Assay [6] concerns Cryptococcus neoformans. The settings on record: Concentration 20 uM; ASSAY_TEST Inhibition of Fungal Growth; detection method Resazurin; Absorption (OD600-OD570); plate type 384well; NBS; CORNING #3640.

As to `CCCCCCCCCCCCC(NC(C)=O)(C(=O)OCC)C(=O)OCC`, the Inhibition was 14.33% in assay [1]; 7.7% in assay [2]; 5.2% in assay [3]; 18.57% in assay [4]; 7.18% in assay [5]; -2.7% in assay [6].
For the compound `O=[N+]([O-])c1c(N2CCN(CCO)CC2)nc2ccccn12`, the Inhibition in assay [1] was 9.01%; in assay [2], -8.14%; in assay [3] it was 6.29%; in assay [4] it was 3.38%; in assay [5] it was -0.65%; in assay [6], -4.29%.
Take `CSc1nc(N)c(C(=O)NC2CCCCC2)s1`: the Inhibition was 30.14% in assay [1]; -5.51% in assay [2]; 5.05% in assay [3]; 13.28% in assay [4]; 8.55% in assay [5]; -3.08% in assay [6].
With `c1ccc2c(c1)cnc1ccccc12` [PHENANTHRIDINE], the Inhibition was 1.61% in assay [1]; -6.38% in assay [2]; 4.54% in assay [3]; 11.56% in assay [4]; 4.34% in assay [5]; -7.16% in assay [6].
As for `COc1ccc(OCC(O)CN2CCN(c3ccc(Cl)cc3)CC2)cc1` (stereo unspecified), the Inhibition is -0.5% in assay [1]; 8.48% in assay [2]; 10.52% in assay [3]; 5.97% in assay [4]; -0.41% in assay [5]; -11.59% in assay [6].
As to `OC(c1ccccc1)(c1ccccc1)c1nccn1-c1ccccc1`, the Inhibition in assay [1] was 0.11%; in assay [2] it was -3.61%; in assay [3], 5%; in assay [4], 3.43%; in assay [5] it was 1.72%; in assay [6], -7.88%.
As to `CC(C)Cc1nnc(N)s1`, the Inhibition in assay [1] was 5.28%; in assay [2], -16.63%; in assay [3], 6.53%; in assay [4], 28.97%; in assay [5], 1.43%; in assay [6] it was -13.23%.
`Cc1cc(NC(=O)c2ccccc2)nc(C)n1`: the Inhibition in assay [1] is 8.84%; in assay [2], -8.03%; in assay [3], 12.79%; in assay [4], 3.38%; in assay [5], 0.88%; in assay [6], -15.88%.
Turning to `Cc1ccc(Nc2nc(Cl)nc3ncn(C)c23)c(C)c1`, the Inhibition in assay [1] was 8%; in assay [2], 11.23%; in assay [3], -0.86%; in assay [4], 14.74%; in assay [5] it was 2.26%; in assay [6], -7.52%.
On to `CCOC(=O)Cc1cnc(S)nc1O`, for which the Inhibition in assay [1] was 9.6%; in assay [2], -11.54%; in assay [3] it was 7.99%; in assay [4], 8.74%; in assay [5], 1.43%; in assay [6] it was -1.74%.
Regarding `O=C(NCc1ccco1)Nc1cccc([N+](=O)[O-])c1`, the Inhibition in assay [1] was 14.39%; in assay [2], 8.34%; in assay [3], -1.12%; in assay [4], 10.94%; in assay [5], 3.5%; in assay [6] it was -10.49%.
`O=C1C2C3C=CC(O3)C2C(=O)N1Nc1ccccc1` (stereo unspecified): the Inhibition in assay [1] was -4%; in assay [2], 10.94%; in assay [3], -0.67%; in assay [4], 8.39%; in assay [5], 1.05%; in assay [6] it was -2.5%.
Consider `O=C1c2cccc3cc([N+](=O)[O-])cc(c23)C(=O)N1CCN1CCCC1` [PINAFIDE], for which the Inhibition was -1.04% in assay [1]; 10.65% in assay [2]; -8.19% in assay [3]; 5.33% in assay [4]; 0.21% in assay [5]; -7.33% in assay [6].
Turning to `CN1N=C/C(=C/NC(N)=O)C1=O`, the Inhibition in assay [1] is -2.54%; in assay [2], -2.43%; in assay [3], 9.08%; in assay [4], 2.78%; in assay [5] it was 0.49%; in assay [6], -3.93%.
As for `Nc1ncnc(N2CCOCC2)n1`, the Inhibition in assay [1] is -3.61%; in assay [2] it was -4.78%; in assay [3], -0.51%; in assay [4], 0.72%; in assay [5], 2.01%; in assay [6] it was -5.84%.
With `CC(=C/c1ccccc1)/C=C1/NC(=S)NC1=O`, the Inhibition was 2.65% in assay [1]; 4.35% in assay [2]; -0.7% in assay [3]; 10.87% in assay [4]; 2.17% in assay [5]; -5.48% in assay [6].
For the compound `CS(=O)(=O)O.OC(c1cc(C(F)(F)F)nc2c(Cl)cc(Cl)cc12)C1CCCCN1` (stereo unspecified), the Inhibition in assay [1] is 10.44%; in assay [2], 6.66%; in assay [3], 19.86%; in assay [4], 9.3%; in assay [5] it was 1%; in assay [6], -0.51%.
For the compound `Oc1cccc2cnccc12`, the Inhibition in assay [1] is -5.81%; in assay [2], 3.26%; in assay [3] it was 3.71%; in assay [4], 12.61%; in assay [5], 1%; in assay [6], 3.35%.
`COc1ccc2c(c1)c1ccc3c(c1n2C)C(=O)C=CC3=O`: the Inhibition in assay [1] is -28.89%; in assay [2] it was 3.5%; in assay [3] it was -18.56%; in assay [4], 4.14%; in assay [5], 7%; in assay [6], 0.4%.
As to `COc1ccc([N+](=O)[O-])cc1NS(=O)(=O)c1ccc(C)cc1`, the Inhibition in assay [1] was 7.11%; in assay [2] it was 4.99%; in assay [3], 7.35%; in assay [4], 9.82%; in assay [5], 5.66%; in assay [6], -6.48%.
On to `CC(=O)C1C=CC(C)(C(=O)O)C2C=C(C)C(=O)C(C)(O)C12` (stereo unspecified), for which the Inhibition in assay [1] is 4.72%; in assay [2], 16.27%; in assay [3] it was 8.25%; in assay [4], 21.21%; in assay [5] it was 1.75%; in assay [6], -4.78%.
As to `Cc1c(Cc2ccccc2)[n+]([O-])c2ccccc2[n+]1[O-]`, the Inhibition is 19.3% in assay [1]; -9.71% in assay [2]; 20.29% in assay [3]; -6.69% in assay [4]; -1.35% in assay [5]; -12.82% in assay [6].
`CC(=O)NCC(=O)O.CN(C)CCC1c2ccc(Cl)cc2CCc2cccnc21` (stereo unspecified) [CLOSIRAMINE ACETURATE]: the Inhibition in assay [1] was 15.26%; in assay [2], -11.76%; in assay [3] it was 19.15%; in assay [4] it was 8.33%; in assay [5] it was -2.05%; in assay [6], -9.31%.
For `Nc1nc(Cl)cc(Nc2ccccc2Cl)n1`, the Inhibition in assay [1] is 12.37%; in assay [2], 13.94%; in assay [3], -7.98%; in assay [4], 12.81%; in assay [5], 7.79%; in assay [6], 1.11%.
Turning to `C1CCCC(NC2=NCCO2)CCC1`, the Inhibition in assay [1] was -8.35%; in assay [2] it was -11.54%; in assay [3], -9.72%; in assay [4], 4.38%; in assay [5], -2.21%; in assay [6], -3.14%.
On to `Cc1cnc2c(N)cc(C)c(C)c2c1`, for which the Inhibition is 23.12% in assay [1]; -5.88% in assay [2]; 9.48% in assay [3]; 9.31% in assay [4]; 23.1% in assay [5]; -10.43% in assay [6].
